This is part of a sample that, as a whole, favours compounds with a hit. Of some 83,000 tested, about 20% had one in any assay.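 96-well plates, one dose, 48 hours. Percent growth reported; active if below 10.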 Unmarked numbers belong to inactive results. Activity calls are given as the source filed them.
Legend:
Test in all cases: NCI-60 one-dose screen, 48 h (100 = growth as untreated, 0 = no growth, -100 = all killed)
Details in all cases: 10 µM unless noted
SR leukemia = tested on: SR leukemia
RPMI-8226 leukemia = tested on: RPMI-8226 leukemia
OVCAR-8 ovarian = tested on: OVCAR-8 ovarian
OVCAR-5 ovarian = tested on: OVCAR-5 ovarian
OVCAR-4 ovarian = tested on: OVCAR-4 ovarian
SK-OV-3 ovarian = tested on: SK-OV-3 ovarian
IGROV1 ovarian = tested on: IGROV1 ovarian
OVCAR-3 ovarian = tested on: OVCAR-3 ovarian
HS 578T breast = tested on: HS 578T breast
NCI/ADR-RES ovarian = tested on: NCI/ADR-RES ovarian
T-47D breast = tested on: T-47D breast
BT-549 breast = tested on: BT-549 breast
MDA-MB-435 melanoma = tested on: MDA-MB-435 melanoma
SW-620 colon = tested on: SW-620 colon
MCF7 breast = tested on: MCF7 breast
HCT-116 colon = tested on: HCT-116 colon
HCC-2998 colon = tested on: HCC-2998 colon
KM12 colon = tested on: KM12 colon

Structure (SMILES) | growth (SR leukemia) | growth (RPMI-8226 leukemia) | growth (OVCAR-8 ovarian) | growth (OVCAR-5 ovarian) | growth (OVCAR-4 ovarian) | growth (SK-OV-3 ovarian) | growth (IGROV1 ovarian) | growth (OVCAR-3 ovarian) | growth (HS 578T breast) | growth (NCI/ADR-RES ovarian) | growth (T-47D breast) | growth (BT-549 breast) | growth (MDA-MB-435 melanoma) | growth (SW-620 colon) | growth (MCF7 breast) | growth (HCT-116 colon) | growth (HCC-2998 colon) | growth (KM12 colon)
CNC(=O)c1cc(Oc2ccc3nc(NC(=O)Nc4ccc(F)cc4F)sc3c2)ccn1 | 80.4% | 72.9% | 45.1% | 95.2% | 34.2% | 76.3% | 84.2% | 74.7% | 44.5% | 45.5% | 56.5% | 100% | 62.5% | 99.9% | 66.8% | 20.7% | 88.1% | 72.6%
Cn1cc(-c2ccc3c(Nc4cccc(NC(=O)Nc5cccc(F)c5)c4)ncnc3c2)cn1 | 0.802% (active) | -25.4% (active) | 34.6% | 67.6% | 67.6% | 3.1% (active) | 23.8% | 44.7% | 29.8% | 78% | 21.5% | 47.4% | 57.8% | 57.7% | 22.1% | 25.5% | 83.3% | 20.4%
Cc1ccc(C(F)(F)F)cc1N1CCN(C(=O)[C@H]2C[C@H]2c2ccc(C(F)(F)F)nc2)CC1 | 76% | 66.1% | 89.9% | 85.6% | 92% | 84.2% | 74.7% | 93.4% | 91.4% | 91.6% | 68.4% | 88.2% | 103% | 105% | 91.2% | 93.4% | 101% | 91.8%
C=C(C[n+]1ccccc1)[C@@H]1CC[C@]2(C(=O)OC)CC[C@]3(C)[C@H](CC[C@@H]4[C@@]5(C)CCC(=O)C(C)(C)[C@@H]5CC[C@]43C)[C@@H]12 | 84.8% | 52.3% | 90.3% | 101% | 55% | 99% | 64.2% | 58.9% | 87.9% | 103% | 81.4% | 72.8% | 77.6% | 89% | 82.9% | 96.9% | 90.9% | 78.4%
C=C(c1ccc(C(=O)O)c(F)c1)c1cc2c(cc1C)C(C)(C)C=CC2(C)C | 91.6% | 26.3% | 82.8% | 111% | 81.2% | 73% | 90.4% | 92.5% | 61.9% | 83.1% | 58.9% | 87.4% | 95.3% | 110% | 52.5% | 85.4% | 112% | 66.6%
NC(=O)[C@@H]1Cc2ccccc2CN1C(=O)c1ccc2c(c1)Cc1ccccc1-2 | 92.6% | 60.1% | 75.1% | 98.8% | 84.9% | 108% | 90.2% | 85.7% | 93.8% | 62.8% | 57.2% | 63.1% | 77.7% | 110% | 70.8% | 81.1% | 98.9% | 88.6%
O=C(O)c1cc2ccccc2s1 | 104% | 105% | 102% | 103% | 113% | 103% | 106% | 120% | 99.3% | 108% | 91.9% | 108% | 104% | 103% | 111% | 105% | 107% | 108%
COC(=O)[C@H](C)NC(=O)c1ccc(NC(=O)c2[nH]c(C)c(Cl)c2Cl)c(OCCN)c1 | 67.2% | 96.9% | 96.2% | 106% | 113% | 106% | 104% | 108% | 101% | 107% | 99.6% | 97% | 104% | 102% | 81.5% | 106% | 95.4% | 92.5%
CCC(C)C(N)C(=O)NC(CC(C)C)C(=O)N1CCCC1C(=O)NC(Cc1c[nH]c2ccccc12)C(=O)NC(CCCCN)C(=O)NC(Cc1c[nH]c2ccccc12)C(=O)N1CCCC1C(=O)NC(Cc1c[nH]c2ccccc12)C(=O)NC(Cc1c[nH]c2ccccc12)C(=O)N1CCCC1C(=O)NC(Cc1c[nH]c2ccccc12)C(=O)NC(CCCNC(=N)N)C(=O)NC(CCCNC(=N)N)C(N)=O (stereo unspecified) | 10.9% | 75% | 75.5% | 98.8% | 119% | 109% | 58.4% | 101% | 105% | 92.1% | 108% | 109% | 95.9% | 108% | 121% | 95.3% | 101% | 63.7%
COc1ccc(-c2nc3cc(C(=O)NC4CCCCC4)ccc3n2C2CCCCC2)cc1 | 51.2% | 79.2% | 107% | 85.6% | 86.6% | 98.7% | 101% | 89.1% | 105% | 90.7% | 87.6% | 94.9% | 99.4% | 101% | 85.2% | 87.1% | 91.8% | 68.6%
CCCCCC(C)(O)C(C(=O)O)c1ccccc1 (stereo unspecified) | 102% | 101% | 101% | 96.1% | 102% | 101% | 102% | 119% | 107% | 112% | 106% | 101% | 107% | 102% | 98.1% | 99.2% | 108% | 104%
CCOC(=O)CCC(=O)P(=O)(O)O | 4.41% (active) | 42.1% | 97.1% | 116% | 115% | 80.5% | 110% | 115% | 114% | 102% | 98.6% | 101% | 125% | 96.5% | 110% | 86.2% | 99.8% | 112%
O=C(O)CCCN1C(=O)CSC1=S | 103% | 98% | 105% | 106% | 102% | 109% | 103% | 105% | 98.9% | 103% | 97.7% | 99.8% | 97.7% | 114% | 90.9% | 102% | 104% | 101%
Nc1c(C(=O)c2ccc(Cl)cc2)sc(Nc2ccccc2)c1-c1nc2ccccc2s1 | 33.2% | 28.3% | 23% | 46.4% | -9.61% (active) | -0.592% (active) | 29.1% | 4.1% (active) | 32.4% | 18.8% | 11.8% | 55.2% | 16.7% | 39.3% | 43.9% | 13.9% | 67.5% | 16.1%
COc1cc2c(c(OC)c1OC)CCC(c1cccc(C(=O)Nc3ccc([N+](=O)[O-])cc3)c1)O2 (stereo unspecified) | 24.9% | 9.24% (active) | 42% | 84.3% | 40.7% | 78.4% | 72.2% | 56.5% | 77.1% | 38.2% | 9.09% (active) | 27.4% | 54.5% | 77.7% | 45.9% | 40.4% | 68.3% | 57.7%
CC1(C)C2=C(C(=O)N1Cc1ccccc1)C(c1ccco1)N(C(=O)C1CCC1)CCN2 (stereo unspecified) | 94.9% | 106% | 115% | 95.6% | 97.1% | 103% | 103% | 107% | 121% | 100% | 90.9% | 106% | 101% | 103% | 103% | 92.6% | 98.4% | 101%
O=C(/C=C\c1ccc(O)c(O)c1)c1ccccc1O | -13.3% (active) | 5.13% (active) | 69.4% | 103% | 74.9% | 97% | 46.3% | 73.8% | 91.8% | 74.3% | 67% | 5.5% (active) | 67.9% | 67.7% | 48% | 83.7% | 60.7% | 60.7%

Source: PubChem BioAssay (NCI)
